These sequences were tested against pT7_6His-AlfaTag-HOXD13 (human, UniProt P35453 263-343) (assay: PADIT-seq). Conditions: dsDNA, one strand shown.
pT7_6His-AlfaTag-HOXD13, sequence (P35453 263-343): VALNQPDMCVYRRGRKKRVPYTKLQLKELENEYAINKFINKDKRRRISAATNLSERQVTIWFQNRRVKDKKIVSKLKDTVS

Sequence	binding signal [log2FC]
CTCGAGGATATCAAGATCTGGCCTCGGCGTTTTACCAGGAACCTCTAGCTAGCCGACTCACTATAGGGATAATCGCCCTGAGCAAAGACC	0.423 ± 0.103
CTCGAGGATATCAAGATCTGGCCTCGGCCTTTTATCGGGAACCTCTAGCTAGCCGACTCACTATAGGGATAATCGCCCTGAGCAAAGACC	1.63 ± 0.0763
CTCGAGGATATCAAGATCTGGCCTCGGCTTTTTAGAAGGAACCTCTAGCTAGCCGACTCACTATAGGGATAATCGCCCTGAGCAAAGACC	0.559 ± 0.108
CTCGAGGATATCAAGATCTGGCCTCGGCCAGATAAAAGGAACCTCTAGCTAGCCGACTCACTATAGGGATAATCGCCCTGAGCAAAGACC	0.383 ± 0.117
CTCGAGGATATCAAGATCTGGCCTCGGCCTTTTAAGGGGAACCTCTAGCTAGCCGACTCACTATAGGGATAATCGCCCTGAGCAAAGACC	1.67 ± 0.0786
CTCGAGGATATCAAGATCTGGCCTCGGCCTTTTAAAAGGAACCTCTAGCTAGCCGACTCACTATAGGGATAATCGCCCTGAGCAAAGACC	2.5 ± 0.0673
CTCGAGGATATCAAGATCTGGCCTCGGCAAATTAAAAGGAACCTCTAGCTAGCCGACTCACTATAGGGATAATCGCCCTGAGCAAAGACC	2.15 ± 0.08
CTCGAGGATATCAAGATCTGGCCTCGGCAGGATAAAAGGAACCTCTAGCTAGCCGACTCACTATAGGGATAATCGCCCTGAGCAAAGACC	0.374 ± 0.0721
CTCGAGGATATCAAGATCTGGCCTCGGCCTTTTACGGGGAACCTCTAGCTAGCCGACTCACTATAGGGATAATCGCCCTGAGCAAAGACC	3.14 ± 0.0784
CTCGAGGATATCAAGATCTGGCCTCGGCGCGTGGACAGGAACCTCTAGCTAGCCGACTCACTATAGGGATAATCGCCCTGAGCAAAGACC	-1.05 ± 0.134
CTCGAGGATATCAAGATCTGGCCTCGGCGCGAAGGCGGGAACCTCTAGCTAGCCGACTCACTATAGGGATAATCGCCCTGAGCAAAGACC	-1.08 ± 0.132
CTCGAGGATATCAAGATCTGGCCTCGGCTTTTTATCGGGAACCTCTAGCTAGCCGACTCACTATAGGGATAATCGCCCTGAGCAAAGACC	1.91 ± 0.0856
CTCGAGGATATCAAGATCTGGCCTCGGCCGCCAGCGCGGAACCTCTAGCTAGCCGACTCACTATAGGGATAATCGCCCTGAGCAAAGACC	-0.898 ± 0.171
CTCGAGGATATCAAGATCTGGCCTCGGCTTTTTACAGGGAACCTCTAGCTAGCCGACTCACTATAGGGATAATCGCCCTGAGCAAAGACC	3.18 ± 0.0923
CTCGAGGATATCAAGATCTGGCCTCGGCGTCATAAAAGGAACCTCTAGCTAGCCGACTCACTATAGGGATAATCGCCCTGAGCAAAGACC	2.72 ± 0.0783
CTCGAGGATATCAAGATCTGGCCTCGGCCCTGTAAAAGGAACCTCTAGCTAGCCGACTCACTATAGGGATAATCGCCCTGAGCAAAGACC	2.46 ± 0.085
CTCGAGGATATCAAGATCTGGCCTCGGCGCGTGGGGTGGAACCTCTAGCTAGCCGACTCACTATAGGGATAATCGCCCTGAGCAAAGACC	-1.1 ± 0.157
CTCGAGGATATCAAGATCTGGCCTCGGCTATTGGGCGGGAACCTCTAGCTAGCCGACTCACTATAGGGATAATCGCCCTGAGCAAAGACC	-0.163 ± 0.106
CTCGAGGATATCAAGATCTGGCCTCGGCGACATAAAAGGAACCTCTAGCTAGCCGACTCACTATAGGGATAATCGCCCTGAGCAAAGACC	1.3 ± 0.0763
CTCGAGGATATCAAGATCTGGCCTCGGCGCGTGGGTCGGAACCTCTAGCTAGCCGACTCACTATAGGGATAATCGCCCTGAGCAAAGACC	-0.691 ± 0.125
CTCGAGGATATCAAGATCTGGCCTCGGCGCTTGGGCGGGAACCTCTAGCTAGCCGACTCACTATAGGGATAATCGCCCTGAGCAAAGACC	-0.995 ± 0.12
CTCGAGGATATCAAGATCTGGCCTCGGCGTTTTAGCAGGAACCTCTAGCTAGCCGACTCACTATAGGGATAATCGCCCTGAGCAAAGACC	0.799 ± 0.115
CTCGAGGATATCAAGATCTGGCCTCGGCTCACTAAAAGGAACCTCTAGCTAGCCGACTCACTATAGGGATAATCGCCCTGAGCAAAGACC	0.718 ± 0.11
CTCGAGGATATCAAGATCTGGCCTCGGCAGCGTAAAAGGAACCTCTAGCTAGCCGACTCACTATAGGGATAATCGCCCTGAGCAAAGACC	0.403 ± 0.0993
CTCGAGGATATCAAGATCTGGCCTCGGCGCGTGGGTTGGAACCTCTAGCTAGCCGACTCACTATAGGGATAATCGCCCTGAGCAAAGACC	-1.06 ± 0.134
CTCGAGGATATCAAGATCTGGCCTCGGCACTATAAAAGGAACCTCTAGCTAGCCGACTCACTATAGGGATAATCGCCCTGAGCAAAGACC	2.93 ± 0.0918
